Hits are enriched below; roughly 5.4% of the tested compounds scored in any of these assays.
IMPase cell inh – IMPase inhibition in cells; P97697; 120,000 tested, under 10 active; inhibition (IP1 accumulation), % at 46.1 µM; AID 901; CHO-M1 cells, IP1 accumulation, HTRF TR-FRET ratio; active = well fitted curve in the direction sought with a large enough effect in the signal ratio, not every such curve was filed as active; inconclusive = small, poorly fitted or top-dose-only effect, or a change in a side signal; inactive = no such curve, though single readings can be large or run the other way; the % refers to the signal ratio;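 note: cells stimulated with carbachol in lithium chloride buffer; plate controls were DMSO basal wells for no effect and reference inhibitor wells for full effect; higher means more IMPase inhibition seen as more IP1 and lower FRET ratio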
Target sequence (P97697 whole entry, looked up): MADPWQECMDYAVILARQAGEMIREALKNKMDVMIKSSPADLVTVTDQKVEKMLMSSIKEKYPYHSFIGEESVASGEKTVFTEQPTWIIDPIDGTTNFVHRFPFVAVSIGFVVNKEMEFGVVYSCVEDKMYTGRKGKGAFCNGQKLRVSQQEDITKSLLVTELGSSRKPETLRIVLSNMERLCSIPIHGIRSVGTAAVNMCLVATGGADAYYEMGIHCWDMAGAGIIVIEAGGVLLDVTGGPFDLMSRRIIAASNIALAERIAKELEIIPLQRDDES
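Cellular IMPase inhibition is scored as a rise in cytosolic IP1, detected by competitive TR-FRET between d2-labelled IP1 and a europium anti-IP1 antibody. M1-expressing CHO cells were stimulated with carbachol for 30 min at 37C, with lithium (50 mM LiCl) present in the buffer.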
ALOX12 inhib – 12-hLO (ALOX12) enzyme inhibition | P18054 | Potency, µM (top dose mostly 57.1 µM), for inactives: at the top dose activity change, negative = inhibition, hits mostly inhibitors | purified 12-hLO, xylenol orange hydroperoxide absorbance | 150,000 compounds, 0.12% hits; note: potency is the fitted concentration of half-maximal effect; nearly all actives have a fitted effect of over 55% in size
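Purified human 12hLO (150 nM final) was preincubated with compounds for 15 min at room temperature in 25 mM Hepes pH 7.0, 0.01% Triton X-100, then reacted with 40 uM arachidonic acid for 30 min. Hydroperoxide was detected with ferrous iron/xylenol orange.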
ALOX15B inhib – 15-hLO-2 (ALOX15B) enzyme inhibition; 110,000 compounds, 0.56% hits; Potency, µM (series often up to 57.1 µM), for inactives: top-dose activity change, negative = inhibition, hits mostly inhibitors; AID 881; purified 15hLO-2, xylenol orange hydroperoxide absorbance; O15296; note: potency is the fitted concentration of half-maximal effect; nearly all actives have a fitted effect of over 60% in size
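Enzyme 50 nM, AA 45 uM, 25 mM Hepes pH 7.5 + 0.01% Triton X-100; cpd preinc 15 min RT, rxn 90 min RT; stop/detect with 200 uM XO + 300 uM Fe(II) in 50 mM H2SO4, 30 min; A573/A405.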
PNC inhibitor – inhibitors of perinucleolar compartment assembly; PC3M PTB-GFP, PNC prevalence imaging, 16 h; active compounds read low; activity change (PNC), negative = inhibition, % at 10 µM; 140,000 compounds, 3.1% hits;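 active = readout at or below -70, meaning at least 70% loss of cells showing the perinucleolar compartment, a nuclear body marking cancer cells; inconclusive = readout between -30 and a set limit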;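 note: plate controls were DMSO wells for no effect and camptothecin positive control wells for full effect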
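PC3M cells stably expressing PTB-GFP, 750–1000 cells/well, treated 16 h at 37 °C with compound (23 nl of library stock), in duplicate. After paraformaldehyde fixation and Hoechst stain, imaged at 20x; PNC prevalence scored by image analysis.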
HPGD inh – HPGD (human) dehydrogenase inhibition; P15428; purified HPGD, NADH fluorescence kinetic, PGE2 substrate; Potency, µM, for the others: at the top dose activity change, negative = inhibition, hits mostly inhibitors; 150,000 compounds, 4.3% hits; AID 894; active = well fitted inhibition curve with a large enough effect, not every such curve was filed as active; inconclusive = small, poorly fitted or top-dose-only effect, or another doubt; inactive = no such curve, though single readings can be large or run the other way; note: potency is the fitted concentration of half-maximal effect
Target sequence (P15428 whole entry, looked up): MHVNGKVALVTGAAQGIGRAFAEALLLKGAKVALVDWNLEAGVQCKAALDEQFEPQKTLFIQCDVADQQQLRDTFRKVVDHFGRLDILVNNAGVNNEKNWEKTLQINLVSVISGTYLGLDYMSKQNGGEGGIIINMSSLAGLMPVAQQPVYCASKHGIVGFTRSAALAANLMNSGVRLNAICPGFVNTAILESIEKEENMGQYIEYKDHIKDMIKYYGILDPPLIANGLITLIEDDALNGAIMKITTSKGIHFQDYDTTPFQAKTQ
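NADH formation kinetics: reaction with 30 uM PGE2 and 1 mM NAD+ (final), 20 nM enzyme, Tris-HCl pH 8 with Tween 20, after 15 min compound preincubation at room temperature. Fluorescence change, last versus first of five reads.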
IMPase Li inh – membrane-permeable IMPase blocker, potentiated with lithium. CHO-M1 cells, IP1 TR-FRET (IP-One), carbachol + lithium. 210,000 compounds, 0.35% hits. Potency, µM (highest dose often 59.4 µM), without a hit: top-dose activity, negative = IMPase inhibition, most hits filed as inhibitors;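 note: IP1 builds up when IMPase is blocked and the TR-FRET signal falls; potency is the fitted concentration of half-maximal effect; plate controls were basal vehicle for no effect and high inhibitor control for full effect; nearly all actives have a fitted effect of over 50% in size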
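Steps: plate 2000 CHO-M1 cells per well and culture 16–30 h; add compound and lithium; incubate 30 min, 37C; add d2-IP1 tracer and Eu cryptate anti-IP1 antibody in lysis buffer; read after 10 min at room temperature.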
* marks the source's active call; other numbers are inactive results; ? = inconclusive; . = no result shown; [ ] = remark or other dose. Unless noted, calls come from the whole dose curve; as a rule, active = well fitted curve in the direction sought with a large enough effect; inconclusive = small, poorly fitted or top-dose-only effect, or another doubt; inactive = no such curve, though single readings can be large; an effect the other way counts as inactive or inconclusive. Unless noted, % is set by controls: 0 for no effect and ±100 for the full control effect.

SMILES | IMPase cell inh | ALOX12 inhib | ALOX15B inhib | PNC inhibitor | HPGD inh | IMPase Li inh
CCCC(=O)Nc1ccccc1-c1nnn(CC(=O)Nc2ccc(OCC)cc2)n1 | 2.6 | 8.5% | . | -18.9 | -9.1% | 1.9%
Cc1ccc(C(=O)N/N=C\c2cccn2C)cn1 | ? | -12.6% | -15.2% | -26.2 | 14.1µM* | -3.5%[38.3 µM]
COc1ccc2c(Cc3c4ccccc4cc4ccccc34)cncc2c1O | . | 1.7%[11.4 µM] | -15.0%[11.4 µM] | . | -7.7% | -9.4%
Cc1cccc(N(C(=O)c2cnc3n(c2=O)CCS3)C2CCCCC2)c1 | -10.9 | 3.2% | . | 1.1 | -22.3% | 4.3%
COc1cccc(-n2nnc3c(=O)n(Cc4ccc(F)cc4)cnc32)c1 | -0.5 | -11.3% | -16.0% | 31.4 | 28.2µM* | 1.7%[38.3 µM]
Cc1c(C(=O)OC2CCCCC2)[nH]c2c1C(=O)CC(c1ccccc1)C2 (stereo not given) | -0.6 | . | . | . | . | .
Cc1occc1C(=O)Nc1cccc(C(=O)NCc2ccccc2)c1 | -1.9 | 2.3% | -3.2% | -29.0 | 22.4µM* | 4.5%
CC1CCN(C(=O)CCCOc2ccc(Cl)cc2)CC1 | . | -6.6% | . | -4.4 | 2.82µM* | 21.1%
CCCCC/C=C\C[C@@H](O)/C=C/C=C/C=C\[C@@H](O)CCCC(=O)O | . | -4.8%[0.00818 µM] | -11.4%[0.0915 µM] | . | -18.6% | -11.6%
CCCCN(C(=O)CN1CCOCC1)c1c(N)n(CC(C)C)c(=O)[nH]c1=O | -8.8 | -6.2% | . | -81.2* | . | .
CN(C)CCOC(=O)c1ccc(N)cc1 | . | -2.8%[11.4 µM] | -1.3%[11.4 µM] | . | 0.7% | 1.3%
CCOC(=O)CSc1nc2sc3c(c2c(=O)n1Cc1ccccc1)CCC(C(C)(C)C)C3 (stereo not given) | -3.2 | . | . | . | . | .
Cc1ccc(N2NC(=O)/C(=C\c3cc4c(cc3[N+](=O)[O-])OCO4)C2=O)cc1C | . | -25.3% | . | 29.9 | 3.98µM* | 18.5%
CCC(C(=O)O)C1CCC(C)C(C(C)C(O)C(C)C(=O)C(CC)C2OC3(C=CC(O)[C@@]4(CC[C@](C)(C5CC[C@@](O)(CC)C(C)O5)O4)O3)C(C)CC2C)O1 (stereo not given in full) | . | -6.4% | -1.1% | . | -13.7% | -3.6%
O=C(c1ccco1)N1CCN(CCOCCOc2cccc3ccccc23)CC1 | 0.2 | 5.2% | 14.3% | -80.3* | 3.3% | 7.1%[38.3 µM]
CN1C(=O)CC(N2CCN(C(=O)CN3CCCC3)CC2)C1=O (stereo not given) | -8.0 | -0.8% | 2.4% | -4.8 | 0.2% | 12.0%[38.3 µM]
O=C(CSc1ccc(-c2ccc(F)cc2)nn1)NCC1CCCO1 (stereo not given) | . | . | . | . | . | -3.2%
O=C1c2ccccc2C(=O)N1c1ccc(Cc2ccc(N3C(=O)c4ccccc4C3=O)cc2)cc1 | . | 2.6%[11.4 µM] | -2.5%[11.4 µM] | . | 2.5% | 14.9%
CC(=O)Nc1ccc(NC(=O)C(NS(=O)(=O)c2ccc(Br)s2)c2ccccc2)cc1 (stereo not given) | -3.3 | . | . | . | . | .
COc1cccc2cc(C(=O)C3=C(O)C(=O)N(Cc4ccco4)C3c3cccnc3)oc12 (stereo not given) | ? | -0.4% | -4.3% | -22.5 | -2.0% | 10µM*
COC(=O)[C@@]1(Cc2ccccc2)[C@H]2c3cc(C(=O)N4CCCC4)n(Cc4ccc(OC)c(OC)c4)c3C[C@H]2CN1C(=O)c1ccccc1 | . | -3.5% | -2.7% | . | -3.8% | 16.4%
N#CC1=C(N)OC(c2ccccc2)=C(C#N)C1c1ccc2c(c1)OCO2 (stereo not given) | -7.3 | -24.8% | -15.1% | 1.1 | 14.1µM* | 28.5%[38.3 µM]
COCCNC(=O)CC(c1ccccc1)c1ccccc1 | 1.1 | -4.0% | 5.2% | 19.8 | 14.1µM* | 26.6%[38.3 µM]
C[C@@H]1CCC2C(C)(C)C3CC21CC[C@@]3(C)O (stereo not given in full) | . | . | . | . | -8.2% | 6.2%
COc1ccc(NC(=O)N(C2CCCCC2)C(C)c2ccco2)c(OC)c1 (stereo not given) | 11.0 | -3.6% | 9.5% | -6.5 | -11.8% | 21.9%[38.3 µM]
O=C(NCc1ccco1)c1cccs1 | 7.0 | -12.4% | 6.1% | -3.4 | 25.1µM* | -6.8%[38.3 µM]
CCCCCCCCCCCCCCC[C@H](O)[C@@H](N)CO | . | 1.6% | . | . | -5.4% | -0.2%
